# Compound activity: PubChem BioAssay, National Center for Advancing Translational Sciences (NCATS)
# Tau fluor cs – counter-screen for tau fibril formation inhibitors. tau K18 P301L Alexa594 fluorescence, heparin fibrillization. Potency, µM (series often up to 57.7 µM), for inactives: at the top dose activity change, negative = decrease. actives 0.93% (n = 280,000). AID 1463; further: potency means the concentration at half of the fitted maximal effect; nearly all actives have a fitted effect of over 55% in size
#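 Human K18 P301L tau (15 uM unlabeled plus 0.24 uM Alexa 594-labeled, final) in 100 mM sodium acetate pH 7 was mixed with compound and 20 uM heparin and incubated 6 hr at 37 C.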
# FBPA coupling cs – counter-screen for Giardia aldolase inhibitors: coupling enzyme system. activity change, negative = inhibition, % at 58.2 µM, hits read low. actives 0.67% (n = 290,000). AID 2472. coupling enzyme system counterscreen, AmpLite Red fluorescence; in the data active means activity change below about -30%
#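 Counterscreen lacking aldolase: glyceraldehyde-3-phosphate coupling-enzyme reagent preincubated 10 min at RT with compound (at 57.5 uM final), then substrate/coupling system with AmpLite Red added; fluorescence read at 525/598 nm after 20 min RT.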
# Tau FP inhib – inhibitors of human tau fibril formation. K18 P301L tau heparin fibrillization, Alexa594 FP, 6 h. Potency, µM (highest dose often 57.7 µM), inactives show at the highest dose activity, negative = inhibition, most hits filed as inhibitors. actives 0.39% (n = 280,000); further: potency means the concentration at half of the fitted maximal effect; nearly all actives have a fitted effect of over 55% in size
# Target sequence (P10636 561-689 P618L limits assumed): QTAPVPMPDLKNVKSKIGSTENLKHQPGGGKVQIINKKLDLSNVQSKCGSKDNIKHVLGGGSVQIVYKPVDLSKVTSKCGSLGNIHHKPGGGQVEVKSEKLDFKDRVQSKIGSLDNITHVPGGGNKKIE
#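 Compound effects on tau fibrillization are measured by Alexa 594 fluorescence polarization (ex 555, em 632 nm). K18 P301L tau is used at 15 uM with 0.24 uM labeled tracer, and 20 uM heparin induces aggregation over 6 hr at 37 C.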
# Tau fibril ThT – tau fibrillization inhibition (ThT binding); P10636; actives 2.1% (n = 270,000); Potency, µM (top dose mostly 57.4 µM), inactives show at the highest dose activity, negative = inhibition, actives largely listed as inhibitors; recombinant tau K18 P301L (four-repeat tau fragment), heparin-induced fibrillization, ThT fluorescence; AID 1460; further: potency means the concentration at half of the fitted maximal effect; nearly all actives have a fitted effect of over 55% in size
#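 Aggregation was driven by heparin (20 uM final) acting on recombinant tau […] bearing P301L in 100 mM sodium acetate pH 7; fibrils were detected with Thioflavin T.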
# An asterisk follows results filed as active; ? = inconclusive; / = no result shown; [ ] = remark or other dose. Only some compounds are listed: those with a hit (about 2.7% of all), similar ones and a draw of the others. Unless noted, the call rests on the fitted dose curve; in most records, active means well fitted curve in the direction sought with a large enough effect; inconclusive means small, poorly fitted or top-dose-only effect, or another doubt; inactive means no such curve, though single readings can be large; an effect the other way counts as inactive or inconclusive. On the % scale 0 is the no-effect control and ±100 the full control effect.
SMILES,Tau fluor cs,FBPA coupling cs,Tau FP inhib,Tau fibril ThT
O=[N+]([O-])c1ccc(O)c(/C=N/Nc2nc3ccccc3[nH]2)c1,?,0,5%,8.9µM*
CC(=O)/C(N)=N/Nc1cccc(Cl)c1,?,0,16%,?
CCN1CCN(c2nnc(-n3cccc3C(=O)NCc3ccccc3OC)s2)CC1,-3%,/,1%,1%
Cc1ccc2c(c1)c(=O)c1ccccc1n2CCCC(=O)Nc1c(F)cccc1F,-7%,/,-14%,-2%
Cc1nc2ccc(Cc3ccc4nc(C)[nH]c4c3)cc2[nH]1,-2%,2,-8%,-5%
CCOC(=O)C1CSc2[nH]c(=O)sc2C1c1ccccc1 (configuration not stated),-19%,1,7%,-19%
O=[N+]([O-])c1ccc(N/N=C/c2ccccc2)c(F)c1,?,0,15%,7.1µM*
COc1ccc(Br)cc1/C=N/NC(=O)CN1CCN(Cc2ccccc2)CC1,-8%,-4,1%,-8%
COc1ccccc1N1CCN(C(=O)Cc2cccs2)CC1,-14%,-32*,-2%,-16%
Cc1ccccc1Cn1c(COc2ccc(Cl)cc2)nc2ccccc21,-1%,/,-4%,2%
O=C(NCc1ccco1)c1cc2c(s1)CSC2,-18%,-4,?,28µM*
O=[N+]([O-])c1nn(-c2ccc3c(c2)OCCO3)n(O)c1=Nc1ccccc1,0%,4,3%,4%
Cc1ccc(-n2nc(C)c3c2OC(N)=C(C#N)C3c2ccco2)cc1 (configuration not stated),?,-7,-11%,25µM*
O=C(N=Nc1c(O)[nH]c2ccccc12)c1cccc(S(=O)(=O)Nc2ccccc2Cl)c1,-27%,-2,-13%,?
CCCCC1=CC2=CC(=O)C(C)(OC(=O)CC)C(=O)C2=CN1CCOC (configuration not stated),-4%[11.6 µM],-7,0%[11.6 µM],?
C=CCc1cccc(/C=N/NC(=O)CNc2ccccc2OC)c1O,16µM*[quencher],0,?,?
COc1cc(Cl)c(NS(=O)(=O)c2ccc(-c3cnc(C4CC4)o3)cc2)c(OC)c1,?,/,10%,-13%
CCOC(=O)C1=C(C)NC(SCC(N)=O)=C(C#N)C1c1cccs1 (configuration not stated),-8%,-2,2%,1%
CCOC(=O)c1nnc(-c2ccc(C)cc2)nc1Sc1ccccc1Cl,-13%,-10,-7%,?
COc1ccc2c(=O)c3c(=O)n(Cc4ccco4)c(-c4ccco4)nc3oc2c1,?,0,-3%,28µM*
Cc1cccc(NC(=O)CCS(=O)(=O)c2ccc3c(c2)n(C)c(=O)c(=O)n3C)c1C,3%,/,2%,-14%
Nc1c(C=C2C=CC(=O)C=C2)c(=O)nc2snc(SCc3ccccc3)n12,?,20,?,7.9µM*
Cc1ccc2scc(N3CCN(c4cccc(C(F)(F)F)c4)CC3)c(=O)c2c1,-4%,/,0%,?
COc1cc(C2NC(=O)c3c(sc4c3CCN(C)C4)N2)ccc1OC(=O)c1ccccc1 (configuration not stated),-14%,/,-6%,13µM*
COc1cc2c(cc1NC(=O)Nc1ccc(F)cc1)oc1ccccc12,6.3µM*[quencher],2,-8%,-2%
SMILES,Tau fluor cs,FBPA coupling cs,Tau FP inhib,Tau fibril ThT
COc1ccc(C(=O)COC(=O)c2ccccc2NS(=O)(=O)c2ccc(O)c([N+](=O)[O-])c2)cc1,-30%,11,10%,16µM*
COc1cccc(N2CCN(c3nc4ccc(C(=O)c5ccccc5)cc4n4c(C)nnc34)CC2)c1,-11%,/,13%,-2%
O=C(O)c1ccc(NS(=O)(=O)c2ccc3c(c2)C2C=CCC2C(c2ccccc2F)N3)cc1 (configuration not stated),?,-1,?,32µM*
CCOc1ccc(NC(=O)Cn2c(=O)n(Cc3ccco3)c(=O)c3ccc(C(=O)NC4CCCC4)cc32)cc1,?,/,16µM*,2%
CCCc1cc(=O)[nH]c(Nc2cc(Cl)cc(Cl)c2)n1,?,/,11µM*,12%
N#Cc1c(/N=C/c2cc3ccccc3s2)sc2c1CCC2,-7%,1,-1%,1.3µM*
CCN(CC(=O)Nc1c(C(=O)OC)[nH]c2ccc(Cl)cc12)c1ccc2c(c1)OCO2,7.9µM*[quencher],-6,12%,?
O=C(O)c1cccc(-c2ccc(/C=N/NC(=O)c3cccnc3)o2)c1,-3%,-28,3%,?
